PTHR1 ag: agonists of human PTHR1 parathyroid hormone receptor. Q03431. HEK293 GP2 PTHR1 cells, GloSensor cAMP luminescence, 1 h. Potency, µM (titrated, usually from 115 µM), for inactives: at the top dose activation, actives largely listed as activators. 410,000 compounds, 0.075% hits. AID 743266; also: potency is read from the fitted curve at half-maximal effect; nearly all actives have a fitted effect of over 55% in size
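HEK-293-derived GP2 cells expressing PTHR1 and a GloSensor cAMP reporter, 3,000/well, plated overnight, given luciferin plus IBMX (each 0.5 mM as added) for 1 h at 37 °C, then compound for 1 h at 37 °C. Luminescence was read after 15 min at room temperature.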
RXFP1 agonist: activates the human relaxin receptor RXFP1; Q9HBX9; HEK293T-RXFP1 cAMP TR-FRET, 30 min; response scale: percent of porcine relaxin response, buffer zero; Potency, µM (doses to about 57.5 µM), without a hit: top-dose activation, usual class: activators; 370,000 compounds, 0.3% hits; also: potency is read from the fitted curve at half-maximal effect; % is scaled to controls: 0 for no effect and ±100 for the full control effect; nearly all actives have a fitted effect of over 60% in size
Target sequence (Q9HBX9 whole entry, looked up): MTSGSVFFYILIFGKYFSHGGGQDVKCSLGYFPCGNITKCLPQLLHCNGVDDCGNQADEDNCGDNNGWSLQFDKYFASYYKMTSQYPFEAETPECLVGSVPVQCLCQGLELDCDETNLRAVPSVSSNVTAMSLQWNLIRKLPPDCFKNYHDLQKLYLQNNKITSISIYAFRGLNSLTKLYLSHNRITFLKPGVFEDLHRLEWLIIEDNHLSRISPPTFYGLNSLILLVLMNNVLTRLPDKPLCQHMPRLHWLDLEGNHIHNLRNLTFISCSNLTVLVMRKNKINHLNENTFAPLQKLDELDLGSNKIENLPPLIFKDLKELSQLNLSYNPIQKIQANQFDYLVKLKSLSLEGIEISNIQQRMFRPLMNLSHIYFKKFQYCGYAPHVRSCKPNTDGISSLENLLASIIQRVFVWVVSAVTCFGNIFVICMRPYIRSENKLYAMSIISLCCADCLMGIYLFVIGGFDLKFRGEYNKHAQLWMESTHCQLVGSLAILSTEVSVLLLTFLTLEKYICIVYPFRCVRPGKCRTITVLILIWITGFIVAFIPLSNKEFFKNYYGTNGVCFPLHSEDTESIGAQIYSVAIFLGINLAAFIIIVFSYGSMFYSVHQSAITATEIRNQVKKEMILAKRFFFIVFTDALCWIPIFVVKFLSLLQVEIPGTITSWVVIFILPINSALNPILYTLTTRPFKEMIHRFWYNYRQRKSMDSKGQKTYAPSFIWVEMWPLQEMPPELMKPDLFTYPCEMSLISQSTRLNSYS
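Agonist response is measured as cAMP accumulation in an RXFP1-transfected HEK293T line under PDE4 inhibition. Values are scaled between buffer-only and 29 nM porcine relaxin, and EC50s come from standard Hill equation fits.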
gsp antagonist: antagonizes gsp, the McCune-Albright syndrome mutation; gsp-mutant cells, cAMP HTRF, 30 min; Potency, µM (top dose mostly 76.9 µM), without a hit: at the highest dose activity change, negative = inhibition, most hits filed as inhibitors; 340,000 compounds, 0.4% hits; calls by dose curve; cell line not stated here;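 also: intracellular cAMP measured with PDE inhibitor Ro 20-1724 present during compound exposure; potency is read from the fitted curve at half-maximal effect; % is scaled to controls: 0 for no effect and ±100 for the full control effect; nearly all actives have a fitted effect of over 65% in size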
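Measurement of cellular cAMP by homogeneous time-resolved fluorescence following a 30 min compound exposure at 37C. The PDE inhibitor […] was present throughout; the assay buffer was DPBS with 0.05% BSA and 0.005% Tween 20.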
gsp agonist: agonists of gsp mutant (McCune-Albright syndrome); gsp mutant cells, cAMP HTRF, 30 min; Potency, µM (top dose mostly 76.9 µM), for the others: at the highest dose activation (cAMP increase), hits mostly activators; 340,000 compounds, 0.13% hits; AID 624287; active = well fitted activation curve with a large enough effect; inconclusive = small, poorly fitted or top-dose-only effect, or another doubt; inactive = no such curve, though single readings can be large or run the other way; cell line not stated here;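 also: phosphodiesterase inhibitor Ro 20-1724 added with compounds to block cAMP breakdown; potency is read from the fitted curve at half-maximal effect; nearly all actives have a fitted effect of over 60% in size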
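Cells in DMEM/10% FBS with G418 were pretreated with compounds in DMSO plus […] (300 uM stock) for 30 min at 37C. cAMP was measured by HTRF (cAMP-d2 plus anti-cAMP antibody-K) after 30 min at room temperature.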
RXFP1 antagonist: antagonists of human relaxin receptor RXFP1; HEK293-RXFP1, relaxin-stimulated cAMP HTRF, 30 min; hits give low values; activity change, negative = inhibition, % at 57.5 µM; 350,000 compounds, 0.59% hits; AID 1259400;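 active = activity change of -60% or lower, but not beyond a set lower limit; inconclusive = change between -60% and -40%, or beyond the set limit; inactive = change above -40%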; also: % is scaled to controls: 0 for no effect and ±100 for the full control effect
An asterisk follows results filed as active; i = inactive; ? = inconclusive; / = no result shown; [ ] = another dose, or the depositor's remark. In the library only some 1% were active in any assay of this set; here they are far more common. Unless noted, calls follow the shape of the dose curve; as a rule, active = well fitted curve in the direction sought with a large enough effect; inconclusive = small, poorly fitted or top-dose-only effect, or another doubt; inactive = no such curve, though single readings can be large; an effect the other way counts as inactive or inconclusive.

SMILES	PTHR1 ag	RXFP1 agonist	gsp antagonist	gsp agonist	RXFP1 antagonist
CCn1c(=O)cc(SCC(=O)NCc2ccc(F)cc2Cl)c2ccccc21	i	2%	/	/	/
CC(=O)N1c2ccc(S(=O)(=O)N3CCC(C(=O)NCCc4ccc(Cl)cc4)CC3)cc2CC1C (centres undefined)	-27%	0%	35µM*	?	25
COc1ccccc1CNC(=O)COC(=O)c1ccc(Cl)c(N)c1	-7%	-5%	11µM*	-9%[15.4 µM]	-12
CN1C(=O)C(N=Nc2ccc([N+](=O)[O-])cc2)SC1=S (centres undefined)	-19%	/	32µM*	?	-21
CCOC(=O)C(C)Sc1nc(-c2ccco2)cc(C(F)(F)F)c1C#N (centres undefined)	-73%	1%	35µM*	-20%	-19
COc1cccc(CNC(=O)COC(=O)/C(C#N)=C/c2ccc(N(C)C)cc2)c1	-25%	?	11%	25µM*	16
O=[N+]([O-])c1ccc(Cl)c(S(=O)(=O)Nc2ccc(-c3ccc(N4CCCC4)nn3)cc2)c1	i	2%	?	-1%[15.4 µM]	-5
Cc1ccsc1C(=O)NNC(=O)c1ccc(NS(=O)(=O)c2cccs2)cc1	i	3%	11µM*	-58%	/
O=C(CNC(=O)c1cccc(F)c1)OCc1cc(=O)n2cc(Br)ccc2n1	i	?	3%	?	/
CCCn1c2ccccc2c2cnn(CC(=O)NCCc3cc(OC)ccc3OC)c(=O)c21	i	8%	/	/	1
O=C(Nc1scc(-c2ccc(Br)cc2)c1C(=O)O)c1ccccc1F	-20%	/	-23%	12%[15.4 µM]	-27
O=c1[nH]sc2cc(Cl)ccc12	/	/	/	/	19
CC(=O)c1c(C)[nH]c(C(=O)COC(=O)CCSc2ccccc2)c1C	-6%	0%	-22%	-20%	-64*
COc1ccc(C(=O)Nc2ccccc2NC(=O)c2ccc(OC)cc2)cc1	-41%	/	-22%	-22%	0
Cc1ccc(CCn2c3c(c4cc(Cl)ccc42)CN(C)CC3)cn1	/	/	/	/	-16
COCCn1c(SCc2ccc(C(=O)OC)o2)nc2ccccc2c1=O	-16%[57.5 µM]	-1%	-3%	-48%	-9
O=C(Nc1nnc(SCc2ccc(F)cc2)s1)C1Cc2ccccc2CN1C(=O)c1ccco1 (centres undefined)	-29%	0%	-6%	-14%[15.4 µM]	-64*
COc1cccc(N2CCN(c3ncnc4c3[nH]c3ccccc34)CC2C)c1 (centres undefined)	/	0%	/	/	/
CC(=O)c1c(C)[nH]c(C(=O)COC(=O)CNS(=O)(=O)c2ccccc2)c1C	-1%[57.5 µM]	1%	-21%	-7%	-13
Clc1ccc2c(c1)-c1nnc(Br)n1-c1ccccc1S2	i	1%	20µM*	2%	-12
S=c1[nH]nc(SCc2ccccc2)c2[nH]cnc12	-6%	/	?	14µM*	59
COc1cccc(C2/C(=C(\O)c3ccc4c(c3)OCCO4)C(=O)C(=O)N2c2nnc(C)s2)c1 (centres undefined)	i	?	-10%	8.9µM*	1
Cc1ncc(CO)c2c1Oc1nc(-c3ccc(F)cc3)nc(SCC(=O)N3CCCCC3)c1C2	i	2%	/	/	-25
O=C(c1ccc(N2CCN(C(=O)c3ccccc3Br)CC2)cc1)c1cccc(F)c1	-94%	0%	?	?	-11
Cc1cc(C(=O)OCC(=O)c2ccc(Br)s2)c(C)o1	/	15%	/	/	/
SMILES	PTHR1 ag	RXFP1 agonist	gsp antagonist	gsp agonist	RXFP1 antagonist
COC(=O)C1=C(C)OC(N)=C(C#N)C1c1ccccc1 (centres undefined)	-1%[57.5 µM]	1%	-4%	1%	-6
CCOc1ccc(CCNC(=O)CSc2nc3ccccc3nc2Cc2ccc(C)cc2)cc1OCC	-23%	14µM*	/	/	2
Cc1cccc(CN2C(=O)/C(=C\c3ccc(C(=O)NCCN4CCOCC4)cc3)Sc3ccccc32)c1	-20%	2%	-13%	?	-87*
CCC(O)CNc1nc(-n2nc(C)cc2C)nc2sc3c(c12)CCCC3 (centres undefined)	/	5%	/	/	/
CCc1ccc(NC(=O)Nc2ccc3c(c2)N(C)C(=O)CS3)cc1	-25%	-1%	35µM*	17%	/
CCc1sc(C(=O)Nc2nc(-c3ccccn3)cs2)cc1C	-50%	/	-2%	-4%	-69*
CC1(C(=O)OCC(=O)Nc2nc(-c3ccc(F)c(F)c3)cs2)CC1(Cl)Cl (centres undefined)	-48%	-3%	50µM*	-31%	?
Cc1ccc2sc(N(CCCN(C)C)C(=O)c3ccc(Br)s3)nc2c1C	-6%	7%	8%	5%[15.4 µM]	-77*
COC(=O)C(C)(C)ONC(=O)Nc1ccccc1Br	-20%	1%	9%	-18%	/
COc1ccccc1NC(=O)Cn1cnc2sc(C(=O)Nc3cc(OC)c(OC)c(OC)c3)c(C)c2c1=O	23%	-1%	-9%	6%	10
Cc1cc(/C=C2\SC(=S)NC2=O)c(C)[nH]1	0%	1%	-25%	-5%	-111*
Cn1c([N+](=O)[O-])cnc1N1CCN(c2nncs2)C1=O	6%	16µM*	5%	10µM*	13
COc1cc2c(=O)c(S(=O)(=O)c3ccc(C)cc3)cn(Cc3cccc(C)c3)c2cc1OC	-34%	2%	/	/	/
CCCCC12CN3CC(C)(CN(C1)C3c1c(C)[nH]c(=O)[nH]c1=O)C2=O (centres undefined)	-33%	0%	/	/	-5
CC1(C(=O)Nc2nc3ccccc3s2)CC1(Br)Br (centres undefined)	16%	20µM*	13%	6%	-1
O=C(O)COc1ccccc1/C=C1\C(=O)Nc2ccc(Br)cc21	-18%	-1%	3%	-9%[15.4 µM]	-19
CCOC(=O)CC(NC(=O)CCc1c(C)nc2nc(C)nn2c1C)c1ccc(OC(C)C)cc1 (centres undefined)	i	18µM*	8%	?	-6
O=c1[nH]nc(CNc2cccc(C(F)(F)F)c2)c2ccccc12	-63%	-1%	-6%	-8%	-2
CC1CCc2c(sc3nnn(Cc4cccc(C(=O)OC(C)C)c4)c(=O)c23)C1 (centres undefined)	i	0%	/	/	9
Cc1cc(SCC(=O)N/N=C/c2ccc(O)cc2O)nc2ccccc12	-31%	0%	35µM*	?	-26
COc1ccc(NC(=O)/C(Cl)=C(/Cl)S(=O)Cc2ccccc2Cl)cn1 (centres undefined)	-54%	0%	8%	-5%[15.4 µM]	-118*
CCc1ccc(NC(=O)CSC2=Nc3ccccc3C3=NC(CC(=O)NC4CCCCC4)C(=O)N23)cc1 (centres undefined)	18%	1%	/	/	-70*
O=[N+]([O-])c1ccc(Cl)c(S(=O)(=O)/N=C(/c2ccccc2)N2CCOCC2)c1	i	-1%	3%	?	-61*
